The whole screen tested about 320,000 compounds, of which about 2,100 (0.66%) were called active. About 53% were inconclusive and are not listed. Calls come from the whole dose curve; as a rule, active = well fitted inhibition curve with a large enough effect in the signal ratio, with a control signal flat (not every such curve was filed as active); inconclusive = small, poorly fitted or top-dose-only effect, or effect the other way, or a change in a side signal; inactive = flat fitted curve, though single readings scatter; the % refers to the signal ratio. Only a selection was taken, and actives are over-represented in it overall.
Potency is the fitted concentration of half-maximal effect.

A short description of the test: qHTS Assay for Lipid Storage Modulators in Drosophila S3 Cells.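 For cell number change: cells counted by Cell Tracker Red CMTPX staining in the red channel.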 The settings on record: BODIPY lipid droplet fluorescence, 18-24 h, cells fed with added oleic acid; cell number change: measured here: cell count max response; series mostly up to 46.1 µM. The procedure, abridged: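 Laser-scanning cytometry quantifies lipid droplet accumulation (500–530 nm total intensity; droplet/cell object ratio) in oleic acid-fed (400 uM added) Drosophila S3 cells treated with a concentration series. 20 uM Triacsin C defined 100% inhibition.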
`COc1ccc(/C(C)=N/NC(=O)CNC(=O)/C=C\c2ccco2)cc1`: the Potency result was “inactive” and the cell number change is 25.3%. For `CN(Cc1c(F)cccc1Cl)C(=O)c1ccc2ccccc2n1`, in that order: “inactive” and 19.7%. As for `Nc1cc(OC(=O)c2c(F)cccc2Cl)nn1S(=O)(=O)c1ccccc1`, the Potency is 0.517 µM (active) and the cell number change is -4.17%.

With `Cc1nc(NC2=NCN(CCCN3CCOCC3)CN2)nc2c(C)cccc12`, the Potency entry is “inactive”. Take `O=C(CCN1C(=O)S/C(=C\c2ccccc2)C1=O)NC1CCS(=O)(=O)C1` (stereo unspecified): the Potency result is “inactive” and the cell number change was determined as -15.9%. Turning to `Cc1nn(Cc2ccc(Cl)cc2)c(C)c1NC(=O)CCCn1nc(C)c([N+](=O)[O-])c1C`, the Potency is 2.31 µM (active) and the cell number change was 3.25%.

In the case of `c1ccc(CN2CCC(N3CCC(N4CCCCCC4)CC3)CC2)cc1`, the Potency was 0.82 µM (active) and the cell number change was -20.6%. With `COc1ccc(CC(=O)Nc2cc(S(=O)(=O)N3CCCCC3)ccc2C)cc1OC`, the Potency result is “inactive” and the cell number change is -3.08%. On the same counts, the results for `Nc1nc2ccc(C(=O)Nc3ccccc3)cc2s1` are “inactive” and -10.8%. For `COc1ccc(NC(=O)CCNC(=O)c2ccc([N+](=O)[O-])cc2)cc1S(=O)(=O)N1CCOCC1`, in that order: “inactive” and -1.49%. For `COC(=O)COc1coc(CN2CCN(c3cccc(Cl)c3)CC2)cc1=O`, in that order: “inactive” and 12.5%.

Consider `CCn1c(SCC(=O)Nc2nccs2)nnc1-c1cc2cccc(OC)c2o1`, for which the Potency was 1.84 µM (active) and the cell number change was -5.05%. For `O=S(=O)(c1ccc(Br)cc1)c1nc(-c2ccccc2)oc1NCCN1CCOCC1`, in that order: “inactive” and 2.89%.

On to `COc1ccc(CSc2nnc(C)s2)cc1F`, for which the Potency result is “inactive” and the cell number change was 9.99%. Consider `COc1cccc(N(CC(=O)NCCSCc2ccc(Cl)cc2)S(C)(=O)=O)c1`, for which the Potency entry is “inactive” and the cell number change is -16.4%.

Regarding `O=C(c1cccc(Br)c1)N1CCCc2ccccc21`, the Potency was 0.82 µM (active) and the cell number change is -21.4%.

In the case of `Cc1ccc(OCCn2cc(Br)c(=O)[nH]c2=O)cc1`, the Potency entry was “inactive” and the cell number change is -2.4%. On the same counts, the results for `O=C(O)COCc1nc2ccccc2[nH]1` are “inactive” and 0.419%. For `Cc1ccc(Cc2cnc(NC(=O)/C(C#N)=C/c3ccc(-c4ccccc4[N+](=O)[O-])o3)s2)cc1`, in that order: “inactive” and -16%. For `COc1ccc2c(c1OC)C(=O)NC(C)=C(C(=O)OC(C)(C)C)C2O` (stereo unspecified), in that order: 14.6 µM (active) and 0.147%.

As to `COc1cccc(CNC(=O)C2CCCN(c3ncnc4c3nc3n4CCCCC3)C2)c1` (stereo unspecified), the Potency entry was “inactive”. In the case of `c1csc(Cc2nc3ccccc3[nH]2)c1`, the Potency result was “inactive”.

In the case of `Cc1cc(C(=O)NC2CCCCC2)c(C)n1-c1ccc(F)cc1`, the Potency result was “inactive” and the cell number change came out at 2.04%. For the compound `O=C(COC(=O)C12CC3CC(CC(C3)C1)C2)Nc1ccc2[nH]c(=O)[nH]c2c1`, the Potency entry is “inactive”. On to `COc1ccc(CN(C)S(=O)(=O)c2nnc(NC(=O)c3ccccc3OC)s2)cc1OC`, for which the Potency entry was “inactive” and the cell number change was -3.88%.
